According to PubChem BioAssay (NCATS):
Values joined by “and” are separate entries in the source; they are usually repeats but may differ in a detail not shown here. Equal values may be shown once. Results filed as inconclusive are left out. Active and inactive are the calls of the source. The call rests on the fitted dose curve; in most records, active means well fitted inhibition curve with a large enough effect; inconclusive means small, poorly fitted or top-dose-only effect; inactive means flat fitted curve, though single readings scatter.

Columns and labels:
[1] = test system: HEK293; assay: Cytotoxic Profiling of Annotated Libraries Using Quantitative High-Throughput Screening (AID 1296008); settings: Five cell lines viability, CellTiter-Glo ATP luminescence, 48-72 h; max response: stronger effect = lower value; on max response: on the % scale 0 is the no-effect control and ±100 the full control effect
Summary of the method: (§1)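 Compounds were pin-transferred onto cells and incubated 48 or 72 hr at 37 degree Celsius, 95% humidity. CellTiter-Glo was added, plates sat 10 min at room temperature, then ATP-coupled luminescence was imaged as the viability read-out.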

[2] = test system: HaCat; assay: as above; settings: Five cell lines viability, CellTiter-Glo ATP luminescence, 48-72 h; max response: stronger effect = lower value
Summary of the method: as §1

[3] = test system: KB-3-1; assay: as above; settings: Five cell lines viability, CellTiter-Glo ATP luminescence, 48-72 h; max response: stronger effect = lower value
Summary of the method: as §1

[4] = test system: NIH3T3; assay: as above; settings: Five cell lines viability, CellTiter-Glo ATP luminescence, 48-72 h; max response: stronger effect = lower value
Summary of the method: as §1

[5] = test system: HACAT; assay: qHTS assay to identify novel small-molecules to repurpose for Merkel cell carcinoma treatment (AID 1296009); settings: MCC and control cell lines, CellTiter-Glo viability, 72 h; at 44.8 µM (top of the series) unless noted
Summary of the method: (§2)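 Cells exposed to NPC (8-point) and MIPE (11-point) compound dilutions for 72 hr at 37 degree celsius; viability read by CellTiter-Glo luminescence, normalized to no-cell and DMSO in-plate controls.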

[6] = test system: MCC-13; assay: as above; settings: MCC and control cell lines, CellTiter-Glo viability, 72 h; series mostly up to 46 µM
Summary of the method: as §2

[7] = test system: MCC-26; assay: as above; settings: MCC and control cell lines, CellTiter-Glo viability, 72 h; series mostly up to 46 µM
Summary of the method: as §2

[8] = test system: MKL-1; assay: as above; settings: MCC and control cell lines, CellTiter-Glo viability, 72 h; series mostly up to 46 µM
Summary of the method: as §2

[9] = test system: P94_40; assay: qHTS profiling for inhibitors of Plasmodium falciparum proliferation (AID 504749); settings: P. falciparum in erythrocytes, SYBR Green DNA, 72 h; series mostly up to 28.7 µM
Summary of the method: (§3)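 P. falciparum-infected erythrocytes (0.3% parasitemia, 2.5% hematocrit final) were exposed to compounds for 72 h at 37 C in 5% CO2, then lysed with SYBR Green buffer overnight at room temperature; parasite DNA fluorescence was normalized to artemisinin and DMSO controls.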

[10] = test system: PAD; assay: as above; settings: P. falciparum in erythrocytes, SYBR Green DNA, 72 h; series mostly up to 28.7 µM
Summary of the method: as §3

[11] = test system: PC15; assay: as above; settings: P. falciparum in erythrocytes, SYBR Green DNA, 72 h; series mostly up to 28.7 µM
Summary of the method: as §3

[12] = test system: PC26; assay: as above; settings: P. falciparum in erythrocytes, SYBR Green DNA, 72 h; series mostly up to 28.7 µM
Summary of the method: as §3

[13] = test system: PC49; assay: as above; settings: P. falciparum in erythrocytes, SYBR Green DNA, 72 h; series mostly up to 28.7 µM
Summary of the method: as §3

[14] = test system: SC27B; assay: as above; settings: P. falciparum in erythrocytes, SYBR Green DNA, 72 h; series mostly up to 28.7 µM
Summary of the method: as §3

[15] = test system: TAB109; assay: as above; settings: P. falciparum in erythrocytes, SYBR Green DNA, 72 h; series mostly up to 28.7 µM
Summary of the method: as §3

[16] = test system: TAB113; assay: as above; settings: P. falciparum in erythrocytes, SYBR Green DNA, 72 h; series mostly up to 28.7 µM
Summary of the method: as §3

[17] = test system: TAB165; assay: as above; settings: P. falciparum in erythrocytes, SYBR Green DNA, 72 h; series mostly up to 28.7 µM
Summary of the method: as §3

[18] = test system: W2; assay: as above; settings: P. falciparum in erythrocytes, SYBR Green DNA, 72 h; series mostly up to 28.7 µM
Summary of the method: as §3

[19] = test system: CRL-7250; assay: Cytotoxic Profiling of Annotated Libraries Using Quantitative High-Throughput Screening (AID 1296008); settings: Five cell lines viability, CellTiter-Glo ATP luminescence, 48-72 h; max response: stronger effect = lower value; on max response: on the % scale 0 is the no-effect control and ±100 the full control effect
Summary of the method: as §1
Further: nearly all actives have a fitted effect of over 60% in size.
Potency means the concentration at half of the fitted maximal effect.

COc1cc(/C=C/C(=O)O[C@H]2CC[C@]34C[C@]35CC[C@]3(C)[C@@H]([C@H](C)CCC=C(C)C)CC[C@@]3(C)[C@@H]5CC[C@H]4C2(C)C)ccc1O
inactive: max response [1] 2.65% | outcome [2] | max response [3] 0.76% and -6.22% | max response [4] 0.391% | outcome [5] | Potency [6] | Potency [7] | Potency [8]

O=C(COc1ccc(Cl)cc1)N1CCN(Cc2ccc3c(c2)OCO3)CC1
inactive: Potency [9] | Potency [10] | Potency [11] | Potency [12] | Potency [13] | Potency [14] | Potency [15] | Potency [16] | Potency [17] | Potency [18] | max response [19] -27.2% | max response [3] -11.1% | max response [4] 0.953% | Potency [6] | Potency [8]

OC[C@H]1O[C@@H](n2cnc3c(=S)nc[nH]c32)[C@H](O)[C@@H]1O
active: Potency [1] 4.73 µM | Potency [2] 2.99 µM | Potency [4] 1.88 µM | Potency [6] 2.11 µM
inactive: Potency [7]

C[C@@H]1C[C@H]2[C@@H]3C[C@H](F)C4=CC(=O)C(Cl)=C[C@]4(C)[C@@]3(F)[C@@H](O)C[C@]2(C)[C@@]1(O)C(=O)CO
inactive: max response [2] 2.77% | max response [3] 11.7% | max response [4] -7.22% | Potency [6] | Potency [7] | Potency [8]

Cc1ccc(O)c2ncccc12
active: Potency [8] 15 µM
inactive: Potency [10] | Potency [11] | Potency [12] | Potency [13] | Potency [14] | max response [19] -10.3% | max response [2] 2.26% | max response [3] -5.97%

CCN(CC)CCOc1ccc(C(O)(Cc2ccc(Cl)cc2)c2ccc(C)cc2)cc1 (stereo unspecified)
active: Potency [17] 10 µM | Potency [18] 6.01 µM | Potency [1] 9.44 µM | Potency [3] 16.4 µM

O=S1(=O)c2cccc3cccc(c23)N1CCCN1CCN(c2ccc(F)cc2)CC1
inactive: Potency [10] | Potency [11] | Potency [13] | Potency [14] | Potency [15] | Potency [16] | Potency [17] | Potency [18] | max response [2] -0.344% | max response [3] -1.2% | max response [4] -13.9% | Potency [6] | Potency [7] | Potency [8]

O=C(OCC(O)CO)c1ccccc1Nc1ccnc2cc(Cl)ccc12 (stereo unspecified)
inactive: outcome [19] | max response [2] -6.51% | max response [3] 1.57% | Potency [6] | Potency [8]

CC(=O)Oc1ccc2c(c1)CC[C@@H]1[C@@H]2CC[C@]2(C)[C@@H](O)CC[C@@H]12
inactive: max response [19] -2.1% | max response [2] -1.57% | max response [4] 2.78% | Potency [6]

CCCCOc1ccc(OCCCN2CCOCC2)cc1
inactive: Potency [9] | Potency [10] | Potency [11] | Potency [12] | Potency [13] | Potency [14] | Potency [15] | Potency [16] | Potency [17] | Potency [18] | max response [19] 2.95% | max response [2] -3.82% | max response [3] 3.23% | Potency [6] | Potency [8]

C#C[C@]1(O)CC[C@H]2[C@@H]3CCc4cc(OC5CCCC5)ccc4[C@H]3CC[C@@]21C
inactive: Potency [10] | Potency [11] | Potency [12] | Potency [13] | Potency [15] | Potency [17] | max response [19] 0.636% | max response [3] -14.7% | Potency [6] | Potency [7]

CCCCCCCCCCCCCCCC[N+](C)(C)CCN(Cc1ccc(OC)cc1)c1ncccn1
active: Potency [1] 9.44 µM | Potency [8] 5.96 µM
inactive: Potency [9] | Potency [10] | Potency [12] | Potency [13] | max response [3] -4.99%

CCCOC(C(=O)OC1CCN(C)CC1)(c1ccccc1)c1ccccc1
active: Potency [18] 6.01 µM
inactive: Potency [10] | Potency [13] | max response [19] -3.11% | max response [2] -26.2% | max response [4] 4.34% | Potency [6] | Potency [7] | Potency [8]

CC(C)(C)CC(C)(C)c1ccc(OCCOCC[N+](C)(C)Cc2ccccc2)cc1
active: Potency [9] 5.01 µM | Potency [10] 8.91 µM | Potency [11] 5.01 µM | Potency [12] 4.26 µM | Potency [13] 6.31 µM | Potency [14] 5.62 µM | Potency [15] 5.62 µM | Potency [16] 3.55 µM | Potency [17] 3.16 µM | Potency [18] 1.2 µM | Potency [1] 6.68 µM and 8.2 µM | Potency [3] 20.6 µM | Potency [8] 1.06 µM
inactive: max response [4] -27.5% | Potency [6]

COc1ccc(CCN2CCC(Nc3nc4ccccc4n3Cc3ccc(F)cc3)CC2)cc1
active: Potency [9] 3.16 µM | Potency [10] 3.98 µM | Potency [11] 6.31 µM | Potency [12] 6.75 µM | Potency [13] 4.47 µM | Potency [14] 3.98 µM | Potency [15] 2.51 µM | Potency [16] 3.98 µM | Potency [17] 2.82 µM | Potency [18] 3.01 µM | Potency [1] 9.44 µM | Potency [4] 4.73 µM | Potency [6] 23.7 µM

COc1cccc(CCc2ccccc2OCC(CN(C)C)OC(=O)CCC(=O)O)c1 (stereo unspecified)
active: Potency [9] 4.47 µM | Potency [10] 3.55 µM | Potency [11] 5.01 µM | Potency [12] 3.79 µM | Potency [13] 3.16 µM | Potency [14] 5.01 µM | Potency [15] 4.47 µM | Potency [16] 5.62 µM | Potency [17] 4.47 µM | Potency [18] 0.757 µM
inactive: max response [19] 3.68% | max response [3] -2.49% | max response [4] -1.97% | Potency [6] | Potency [7] | Potency [8]

CCCCOc1ccc(C(=O)CCN2CCCCC2)cc1
active: Potency [8] 9.44 µM
inactive: Potency [9] | Potency [10] | Potency [11] | Potency [12] | Potency [13] | Potency [14] | Potency [15] | Potency [16] | Potency [17] | outcome [2] | max response [3] 0.445% | max response [4] -2.83% | outcome [5] | Potency [6] | Potency [7]
